S1P2 antag = S1P2 (human) receptor antagonism; O95136; cell-based S1P2 antagonist assay, inhibition at 5 uM; inhibition, % at 5 µM; actives 0.21% (n = 97,000); AID 736; in the data active = inhibition above about 45%;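 note: CRE beta-lactamase reporter cells expressing human S1P2 stimulated with S1P; 0% = agonist at EC80 alone and 100% = agonist plus reference antagonist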
Target sequence (O95136 whole entry, looked up): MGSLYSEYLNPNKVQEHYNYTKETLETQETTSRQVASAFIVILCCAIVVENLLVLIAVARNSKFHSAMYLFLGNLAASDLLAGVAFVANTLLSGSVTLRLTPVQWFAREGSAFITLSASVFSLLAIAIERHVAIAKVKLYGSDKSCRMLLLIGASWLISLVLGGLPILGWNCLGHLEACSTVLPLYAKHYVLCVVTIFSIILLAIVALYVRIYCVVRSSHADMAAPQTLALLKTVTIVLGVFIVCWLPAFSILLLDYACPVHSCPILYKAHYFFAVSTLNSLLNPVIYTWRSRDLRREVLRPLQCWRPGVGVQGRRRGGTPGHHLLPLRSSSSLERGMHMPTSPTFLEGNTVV
MRP resist rev = MRP-mediated drug resistance reversal | actives 0.04% (n = 85,000) | H69AR cells + 2 uM doxorubicin, CellTiter-Glo, 72 h | differential viability (reversal), % at 10 µM;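 active = viability drop by adding the cancer drug above about 55%, with treated viability meeting a 40% cutoff, limit read from the data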;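 note: viability without doxorubicin minus viability with 2 µM doxorubicin for each compound; larger differential means the compound sensitizes cells more to doxorubicin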
GALR2 antag = GALR2 (human) receptor antagonism. O43603. GALR2-expressing cells, antagonist mode. inhibition, % at 4 µM. actives 0.39% (n = 140,000); in the data active = inhibition above about 27%;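 note: cells stimulated with galanin 1-16 at roughly its EC80; 0% = agonist challenge control and 100% = basal control without agonist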
MRP-1 activ = activates MRP-1; H69AR cells + doxorubicin, viability rescue, CellTiter-Glo; viability increase, % at 10 µM; actives 0.61% (n = 140,000);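 active = viability gain under doxorubicin at or above a set limit, the compound median plus 3 SD, cut at about 4.7% in these data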;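 note: MRP-1 overexpressing cells given doxorubicin 25 µM after compound pretreatment; 18-22 h compound pretreatment then 72 h with doxorubicin before readout; 0% = doxorubicin-only wells and 100% = vehicle-treated cells without doxorubicin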
GALR2 agonist = activates the human galanin receptor 2. AID 803. activation, % (no concentration beside the values). GALR2-expressing cells, agonist activation read-out. actives 0.48% (n = 140,000). O43603; in the data active = activation above about 5%, passing the limit was not always enough;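 note: 0% = vehicle buffer wells and 100% = reference agonist at full effect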
S1P2 agonist = activates the human S1P2 receptor; O95136; S1P2-expressing cell line, agonist reporter read-out; actives 0.46% (n = 97,000); activation, % at 4.5 µM; in the data active = activation above about 16%;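 note: 0% = vehicle low control and 100% = maximal reference agonist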
Starred values were filed as active, the others as inactive; / = no result given. Compounds with a hit are over-represented: about 1.8% of the library has one in this group of screens.

SMILES	S1P2 antag	MRP resist rev	GALR2 antag	MRP-1 activ	GALR2 agonist	S1P2 agonist
CC(C)CCn1c(N)c(C(=O)NCc2cccs2)c2nc3ccccc3nc21	-27.1	-26.8	0.1	-1.5	2.9	14.9
C=CCN(CC=C)Cc1c[nH]c2ccccc12	14.2	/	6.1	-2.2	-1.2	-4.5
CC(C)CNC(=O)c1c(N)n(Cc2ccco2)c2nc3ccccc3nc12	-65.0	-16.6	-23.7	-4.8	16.6*	32.9*
O=C(COc1ccc(Br)cc1)N1CCN(C2CCCC2)CC1	9.4	12.5	-5.4	7.6*	-0.6	-4.8
O=C1CC(N2CCC(n3c(=O)[nH]c4ccccc43)CC2)C(=O)N1c1ccc(F)cc1 (stereo unspecified)	23.2	2.6	19.8	6.2*	-1.3	-3.3
CC(C)CCNC(=O)c1c(N)n(Cc2ccc3c(c2)OCO3)c2nc3ccccc3nc12	-97.8	2.1	-12.4	-2.1	9.6	129.3*
COc1ccc2c(c1)c(C(=O)O)c(C)n2CC(C)C	15.1	0.0	8.3	-2.1	-0.7	-5.7
CN1C(=O)C(Cc2cccs2)C(=O)N(C)C1=O	15.7	-26.4	3.6	0.2	-4.4	-8.8
CCn1nc(-c2ccccc2)nc2c(=O)n(C)c(=O)nc1-2	/	/	95.0*	-1.1	3.8	/
Cc1ccc2nc3c(cc2c1)CC1(C(=O)N(C)C(=O)N(C)C1=O)C1COCCN31 (stereo unspecified)	8.6	3.0	-8.6	-2.0	0.5	0.4
Cc1cccc(N2C(=O)NC(=O)/C(=C\c3cccn3-c3ccc(Cl)cc3)C2=O)c1	56.1*	/	7.7	-2.8	-0.6	-5.7
C[C@H]1CCC[C@@H](O)CCC/C=C/c2cc(O)cc(O)c2C(=O)O1	10.4	2.2	11.3	-2.3	-3.5	-4.6
CC(C)CNC(=O)c1c(N)n(Cc2ccc3c(c2)OCO3)c2nc3ccccc3nc12	-139.9	-26.1	-37.4	-5.9	40.2*	66.6*
CN1C(=O)C(Cc2ccc3c(c2)OCO3)C(=O)N(C)C1=O	32.2	-6.3	6.6	-0.6	0.8	-5.2
Nc1c(C(=O)NCc2ccco2)c2nc3ccccc3nc2n1CCN1CCCCC1	-1.0	-5.9	-11.4	-6.5	7.5	27.8*
CCN(CC)S(=O)(=O)c1ccc(C)c(NCC(=O)Nc2ccc(C#N)c(Cl)c2)c1	/	/	-0.9	-3.7	-0.2	/
CN(C)C(=O)Oc1ccc(OC(=O)c2ccccc2)cc1	11.6	-26.9	-11.7	8.2*	-1.5	-4.8
Cc1ccc2nc3c(cc2c1)CC1(C(=O)N(C)C(=O)N(C)C1=O)C1CCCCN31 (stereo unspecified)	22.0	-15.7	9.5	5.8*	-1.8	-6.2
CN1CCN(c2ccc([N+](=O)[O-])c(N/N=C3\CN4CCC3CC4)c2)CC1	30.9	/	10.3	-1.9	-2.0	-7.2
Cc1cc(C)cc(N2C(=O)NC(=O)/C(=C/c3cccn3-c3ccc(Cl)cc3)C2=O)c1	/	/	-1.4	-3.3	-0.9	/
CC(C)OCCCNC(=O)c1c(N)n(Cc2cccs2)c2nc3ccccc3nc12	/	-5.6	-11.0	-4.3	28.6*	/
CC(C)c1ccc(N2C(=O)NC(=O)/C(=C/c3cnc(-c4ccccc4)nc3)C2=O)cc1	/	/	-7.5	-2.4	1.2	/
Cc1cc(C)n2c(Br)c(CN3CC4CC(C3)c3cccc(=O)n3C4)nc2n1 (stereo unspecified)	/	11.3	-11.2	-3.0	0.1	/
CSc1ncc(/C=C2/C(=O)NC(=O)N(c3ccc(C(C)C)cc3)C2=O)cn1	/	/	-2.4	-2.6	5.1*	/
COCCNC(=O)c1c(N)n(CCC(C)C)c2nc3ccccc3nc12	-33.7	-26.3	-12.8	-2.2	15.9*	16.4*
SMILES	S1P2 antag	MRP resist rev	GALR2 antag	MRP-1 activ	GALR2 agonist	S1P2 agonist
Nc1c(C(=O)OCC2CCCO2)c2nc3ccccc3nc2n1Cc1cccs1 (stereo unspecified)	-11.2	-34.4	15.3	-1.5	0.4	0.9
C[C@H]1CCC/C=C/C2C[C@H](O)CC2[C@H](O)/C=C/C(=O)O1 (stereo partly specified)	/	/	49.4*	-3.8	-0.8	/
CN(C)CCN=Cc1c(O)n(CCC2=CCCCC2)c(=O)[nH]c1=O	1.1	4.4	12.7	0.0	-0.9	-3.1
COc1ccc(Cn2c(N)c(C(=O)NCc3ccco3)c3nc4ccccc4nc32)cc1OC	-21.2	-21.1	-8.9	-5.2	2.4	7.0
CCOP(=O)(C#CC(C)(C)C)C1(O)CCCCC1 (stereo unspecified)	/	-17.7	13.9	-1.5	-0.3	/
Nc1c(C(=O)NC2CCCC2)c2nc3ccccc3nc2n1CC1CCCO1 (stereo unspecified)	-56.4	-26.6	-12.7	-3.4	32.5*	44.4*

High-throughput results from PubChem BioAssay.
